In the library only some 4.3% were active in any assay of this set; here they are far more common.
ADAM17 inh = ADAM17 inhibition, QFRET primary screen | inhibition, % at 6.95 µM | P78536 | recombinant ADAM17, EDANS/DABCYL FRET peptide cleavage | 0.83% of 370,000 active;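 active = inhibition above the mean of compounds lying between control limits plus 3 SD, set per campaign, cut at about 8.5% in these data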;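 also: 0% = DMSO-only wells as the low control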
FAS-TE inh = FAS thioesterase (human) inhibition | inhibition, % at 15 µM | recombinant FAS-TE, OMFH fluorogenic substrate, fluorescence endpoint | 0.67% of 360,000 active | P49327;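 active = compounds whose normalised, plate-corrected inhibition of enzyme fluorescence in the single-dose primary screen is 50% or more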;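 also: 0% = DMSO with enzyme and 100% = substrate without enzyme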
ADAM10 inh = ADAM10 inhibition, QFRET primary screen; O14672; recombinant ADAM10, EDANS/DABCYL FRET peptide cleavage, 3 h; inhibition, % at 7 µM; 0.62% of 370,000 active; AID 720582;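 active = inhibition above a per-campaign cutoff equal to the mean of compounds falling between control-based bounds plus 3 SD, cut at about 20% in these data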;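 also: 0% = DMSO wells while the 100% control is not disclosed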
GRIN3A LBD mod = modulators (binders) of human NR3A ligand-binding domain. Tm shift relative to glycine control, % at 25 µM. NR3A LBD differential scanning fluorimetry, Tm shift; 0% = protein alone, 100% = glycine-bound protein. 2.5% of 340,000 active;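 active = melting temperature shift of at least 10% of the positive control shift, at one fixed dose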
HGIII-sPLA2 inh = Inhibits HGIII-sPLA2 liposome hydrolysis, primary screen. inhibition, % at 12.2 µM. 0.56% of 370,000 active. QFRET BODIPY PC-A2 liposome hydrolysis, fluorescence. Q9NZ20;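 active = inhibition above mean plus 3 SD of compounds lying within the high and low control bounds, cut at about 19% in these data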;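 also: 0% = median of test compound wells and 100% = no enzyme DMSO wells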
Target sequence (Q9NZ20 whole entry, looked up): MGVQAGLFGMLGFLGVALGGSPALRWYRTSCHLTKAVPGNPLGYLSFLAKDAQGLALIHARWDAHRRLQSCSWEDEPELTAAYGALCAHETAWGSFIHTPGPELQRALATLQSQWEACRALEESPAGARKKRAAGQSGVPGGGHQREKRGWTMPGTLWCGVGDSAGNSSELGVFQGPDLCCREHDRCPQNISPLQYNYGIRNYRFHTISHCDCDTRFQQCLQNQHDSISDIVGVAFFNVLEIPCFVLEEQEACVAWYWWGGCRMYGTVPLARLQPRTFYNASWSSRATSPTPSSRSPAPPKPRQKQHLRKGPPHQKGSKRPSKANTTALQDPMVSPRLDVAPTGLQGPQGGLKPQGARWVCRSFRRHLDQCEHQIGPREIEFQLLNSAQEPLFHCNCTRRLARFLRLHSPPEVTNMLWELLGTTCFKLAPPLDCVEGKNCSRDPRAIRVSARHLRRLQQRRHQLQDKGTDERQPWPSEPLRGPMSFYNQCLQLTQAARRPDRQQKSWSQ
An asterisk follows results filed as active; i = inactive; / = no result shown.

SMILES	ADAM17 inh	FAS-TE inh	ADAM10 inh	GRIN3A LBD mod	HGIII-sPLA2 inh
CCn1cc(CNC(=O)c2cc(COc3ccc(F)cc3Cl)on2)cn1	1	-2	-1	116*	-4
O=C(CCCOc1ccc(Cl)cc1Cl)N1CCCc2ccccc21	5	22	13	1	-3
O=C(Nc1nc(-c2cccs2)cs1)c1ccc(Cl)cc1	6	5	4	11*	4
O=C(COc1ccc(/C=N/NC(=O)c2ccncc2)cc1)Nc1ccc([N+](=O)[O-])cc1	-1	-2	-2	-6	2
COc1ccc(Cn2ccc3ccc(-c4ccc5ccn(Cc6ccc(F)cc6)c5c4)cc32)cc1	-27	/	-79	/	7
NS(=O)(=O)c1ccc2nc(NC(=O)c3ccc4ncsc4c3)sc2c1	/	-6	/	30*	/
CCCCN(CCCC)S(=O)(=O)c1ccc(NC(=O)c2ccc([N+](=O)[O-])cc2Cl)cc1	5	22	9	4	0
CCN(CC)S(=O)(=O)c1ccc(C(=O)NCCOC(=O)c2ccc(F)cc2F)cc1	1	2	1	19*	-6
COc1ccc(NC(=O)c2cc3c(C)nn(-c4ccccc4)c3s2)cc1	3	/	-14	/	-16
COc1ccc(C(=S)N2CCN(c3cccc(Cl)c3)CC2)cc1	-1	37	6	1	20*
Clc1ccc2[nH]c3c(c2c1)CCc1cn[nH]c1-3	-7	-36	-20	18*	-14
CCOc1ccc(C(=O)CCC(=O)N(CC)CC(=O)NCc2ccc(Cl)cc2)cc1	-5	9	-2	13*	-9
O=C(CC1NC(=O)NC1=O)Nc1ccc(Cl)cc1 (configuration not stated)	4	-4	-2	1	5
O=C1CCN(CCc2ccccc2)CCN1[C@H](CSc1ccccc1)Cc1ccccc1	1	17	11	1	-10
O=C(c1ccccc1)N1CCCc2ccccc21	-5	1	-1	-2	5
CN(c1ccccc1)S(=O)(=O)c1ccc(NC(=O)CC(=O)c2ccccc2)cc1	1	17	2	16*	-9
COC(=O)[C@@]12CCCCC3=C1N(CCC3)C(=O)[C@H]2CC(=O)N1CCN(C(=O)c2ccco2)CC1	-4	/	-9	/	7
S=C(NCCN1CCOCC1)Nc1ccc(Cl)cc1Cl	3	-10	-4	12*	16
CCOc1ccc(-n2c(COc3ccccc3)nnc2SCC(=O)Nc2ccc(OCc3ccccc3)cc2)cc1	2	/	10	/	-3
COc1ccc(-c2c(-c3cc(OC)cc(OC)c3)sc3ccc(OC)cc23)cc1	-1	26	5	13*	-8
COC(=O)c1cnc(Nc2nc(C(N)c3ccccc3Cl)cs2)nc1C(F)(F)F (configuration not stated)	1	-10	7	/	13
COc1ccc2oc(=O)c(-c3csc(Nc4ccc(O)cc4)n3)cc2c1	4	2	10	11*	-7
COc1cccc2sc(NC(=O)c3ccc(Br)s3)nc12	-5	3	-4	11*	5
O=C(CSc1nnc(-c2ccc3c(c2)OCO3)n1-c1ccccc1)c1ccc(Cl)cc1	4	-2	4	3	-14
O=C1c2ccccc2CCC12N=NCC2c1ccc(Br)cc1 (configuration not stated)	0	9	-2	11*	5
SMILES	ADAM17 inh	FAS-TE inh	ADAM10 inh	GRIN3A LBD mod	HGIII-sPLA2 inh
Cc1nc2c([nH]c3ccc(Br)cc32)s1	-4	-32	1	15*	-2
COc1cc(OC)cc(C(=O)Nc2nc3ccc(S(C)(=O)=O)cc3s2)c1	-1	-4	-9	-27	-2
CCOCC(=O)Nc1nc2ccc(C)cc2s1	-3	0	5	-6	-4
COc1ccc(S(=O)(=O)Nc2cc(C)ccc2OC)cc1C	0	1	11	12*	-15
O=C(CSc1nnc(Nc2ccccc2)s1)Nc1cccc(S(=O)(=O)N2CCCCC2)c1	5	12	3	16*	-23
Cc1cc(C)c2c(N)c(C(=O)Nc3ncc(C)s3)sc2n1	-188	-6	i	-8	12
COc1ccc(S(=O)(=O)N2CCCCC2)cc1NC(=O)Cn1c(=O)cnc2ccccc21	-1	-3	-6	12*	-13
Cc1ccc(C(=O)Nc2ccc(C(=O)N/N=C/c3cccnc3)cc2)cc1	2	-7	4	11*	-10
C=C1[C@@H]2CC[C@H]3[C@]4(C)[C@@H](O)CC[C@@](C)(C(=O)OC)[C@H]4C[C@H](O)[C@]3(C2)[C@H]1O	-3	/	-5	/	7
O=C(NC1CCCCN(Cc2cccc(Cl)c2)C1=O)c1ccccn1 (configuration not stated)	3	/	-4	/	-3
COc1ccc(N=c2oc3cc(O)ccc3cc2C(=O)Nc2ccccn2)cc1OC	-39	-2	-117	15*	-4
NS(=O)(=O)c1cccc(NC(=O)CCC(=O)c2cccs2)c1	3	-5	-3	0	2
Cc1c(O)ccc(/C=N/Nc2nc(-c3cccnc3)nc3ccccc23)c1O	-2	3	5	29*	-14
CCC(C)NS(=O)(=O)c1ccc2[nH]c(=O)oc2c1 (configuration not stated)	0	/	-1	/	0
CCOc1ccc(/C=N/NC(=O)c2cc(-c3cccn3C)n[nH]2)cc1	-2	-1	-2	22*	-8
CCc1cc(-c2[nH]ncc2-c2ccc([N+](=O)[O-])cc2)c(O)cc1OC	/	-28	/	29*	/
O=C(Nc1ccc(F)cc1)c1nsc(Cl)c1Cl	-2	-1	4	-4	4
COc1cc(/C=N/N=C(/N)c2nonc2N)cc(Br)c1OCc1ccccc1C	-3	27	12	15*	-3
COc1ccc(C(=O)N/N=C(/C)c2cccc(NC(=O)C(F)(F)F)c2)cc1	3	-9	11	10*	0
COc1cccc(/C=N/NC(=O)c2nnn(-c3nonc3N)c2CN(C)c2ccccc2)c1	3	17	13	20*	-19
Cn1cc(/C=C2\SC(=S)N(NC(=O)c3ccccc3Cl)C2=O)c2ccccc21	5	-24	12	12*	-19
O=C(CSc1nnc2ccccn12)Nc1cccc(S(=O)(=O)N2CCOCC2)c1	3	-13	-1	10*	5
Cc1cccc(OCC(=O)Nc2cccc(O)c2)c1	0	-8	-6	-26	-13
COc1ccc(/C=C2/SC(=S)N(CCCC(=O)Nc3ccc(O)cc3)C2=O)cc1	1	7	7	13*	-42
